According to PubChem BioAssay (Tox21):
Records with an inconclusive call do not appear. Active and inactive are the calls of the source. Unless noted, calls follow the shape of the dose curve; as a rule, active = well fitted curve in the direction sought with a large enough effect in the repeat runs; inconclusive = weak or mixed curves; inactive = no such curve, though single readings can be large; an effect the other way counts as inactive or inconclusive.

Assays:
[1] = qHTS assay for small molecule agonists of the p53 signaling pathway (AID 651631; calls by dose curve; also: nearly all actives have a fitted effect of over 15% in size)
Outline: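 Readout was fluorescence from the LiveBLAzer FRET substrate, applied for 2 h at room temperature after 16 h compound exposure at 37 °C. Cells were the p53RE-bla HCT-116 line, with beta-lactamase driven by p53 response elements.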

[2] = qHTS assay for small molecules that induce genotoxicity in human embryonic kidney cells expressing luciferase-tagged ATAD5 (AID 651632); also: nearly all actives have a fitted effect of over 15% in size
Outline: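 DMSO vehicle served as the control. HEK293T reporter cells, 16 hr at 37C, then 30 min Amplite at room temperature; ATAD5 induction is measured as luciferase activity.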

[3] = qHTS assay for small molecule agonists of the p53 signaling pathway - cell viability (AID 651633; calls by dose curve; also: series mostly up to about 83 µM; nearly all actives have a fitted effect of over 30% in size)
Outline: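 p53RE-bla cells were treated with compound for 16 hours at 37 C. Cytotoxicity was then measured as CellTiter-Glo luminescence after 30 min at room temperature.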

[4] = qHTS assay for small molecules that induce genotoxicity in human embryonic kidney cells expressing luciferase-tagged ATAD5 - cell viability (AID 651634; calls by dose curve; also: nearly all actives have a fitted effect of over 25% in size)
Outline: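 Here HEK293T cells with the ATAD5 luciferase reporter are incubated with test compounds for 15.5 hr, and cytotoxicity is then gauged by measuring protease activity in live cells using fluorescence.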

[5] = qHTS assay for small molecule disruptors of the mitochondrial membrane potential - cell viability (AID 720634; calls by dose curve;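 also: human HepG2 liver cancer cells; series mostly up to about 83 µM; nearly all actives have a fitted effect of over 20% in size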)
Outline: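 Viability of HepG2 cells is scored from ATP content by luminescence; cells are exposed to compound for 1 hr at 37 C and 5% CO2, then dosed with m-MPI dye before the CellTiter-Glo reagent.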

[6] = qHTS assay to test for compound auto fluorescence at 590 nm (red) in HepG2 cells (AID 720674)
Outline: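 HepG2 cells, 2,000 per well in MEM with 10% FBS, attached overnight at 37 C, then got 23 nL compound or DMSO. After 1 hr at 37 C, 5% CO2, red fluorescence was read at 540/590 nm against Rose Bengal sodium as reference.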

[7] = qHTS assay to test for compound auto fluorescence at 535 nm (green) in HepG2 cells (AID 720675)
[8] = qHTS assay to test for compound auto fluorescence at 460 nm (blue) in HEK293 cells (AID 720678)
Outline: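 Measured: blue fluorescence (Ex 405/Em 460 nm) of compound-treated HEK293 cells, incubated overnight at 37C with 5% CO2 and scaled to triamterene equivalents.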

[9] = qHTS assay to test for compound auto fluorescence at 590 nm (red) in HEK293 cells (AID 720679)
Outline: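 Using HEK293 cells at 2,000 per well, the screen added 23 nL of each compound after cell attachment and incubated overnight (37C, 5% CO2). The plate reader then captured red-label fluorescence, Ex/Em 540/590nm.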

[10] = qHTS assay to test for compound auto fluorescence at 535 nm (green) in HEK293 cells (AID 720680)
[11] = qHTS assay to test for compound auto fluorescence at 460 nm (blue) in HEK293 cell free culture (AID 720681)
Outline: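 Compounds were added to cell-free DMEM with 10% FBS and fluorescence read directly. The blue channel used 405 nm excitation and 460 nm emission, with triamterene as the reference fluorophore.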

[12] = qHTS assay to test for compound auto fluorescence at 535 nm (green) in HEK293 cell free culture (AID 720682)
Outline: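 Compounds were pin-transferred into cell-free DMEM with 10% FBS, and green fluorescence was read at excitation 485 nm and emission 535 nm. Intensities were expressed as fluorescein-equivalent values.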

[13] = qHTS assay to test for compound auto fluorescence at 590 nm (red) in HEK293 cell free culture (AID 720683)
Outline: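 Cell-free wells of DMEM with 10% FBS received compound, and intrinsic fluorescence was read at excitation/emission 540/590 nm. Values expressed as equivalence to Rose Bengal sodium.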

[14] = qHTS assay to test for compound auto fluorescence at 590 nm (red) in HepG2 cell free culture (AID 720684)
Outline: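 Auto fluorescence equivalency versus Rose Bengal sodium, red channel Ex/Em 540/590 nm; compounds in cell-free MEM/10% FBS; DMSO vehicle control.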

[15] = qHTS assay to test for compound auto fluorescence at 460 nm (blue) in HepG2 cell free culture (AID 720685)
Outline: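 Cell-free plates of MEM plus 10% FBS received 23 nL compound or DMSO vehicle; blue-channel (405/460 nm) intensity scored against triamterene as reference fluorophore.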

[16] = qHTS assay to test for compound auto fluorescence at 535 nm (green) in HepG2 cell free culture (AID 720686)
[17] = biological target: Glucocorticoid receptor (Homo sapiens) (UniProt P04150); experiment: qHTS assay to identify small molecule agonists of the glucocorticoid receptor (GR) signaling pathway (AID 720691; active = well fitted activation curve with a large enough effect in the signal ratio in the repeat runs, not every such curve was filed as active; the % refers to the signal ratio)
Sequence of Glucocorticoid receptor (Homo sapiens) (P04150 whole entry, looked up): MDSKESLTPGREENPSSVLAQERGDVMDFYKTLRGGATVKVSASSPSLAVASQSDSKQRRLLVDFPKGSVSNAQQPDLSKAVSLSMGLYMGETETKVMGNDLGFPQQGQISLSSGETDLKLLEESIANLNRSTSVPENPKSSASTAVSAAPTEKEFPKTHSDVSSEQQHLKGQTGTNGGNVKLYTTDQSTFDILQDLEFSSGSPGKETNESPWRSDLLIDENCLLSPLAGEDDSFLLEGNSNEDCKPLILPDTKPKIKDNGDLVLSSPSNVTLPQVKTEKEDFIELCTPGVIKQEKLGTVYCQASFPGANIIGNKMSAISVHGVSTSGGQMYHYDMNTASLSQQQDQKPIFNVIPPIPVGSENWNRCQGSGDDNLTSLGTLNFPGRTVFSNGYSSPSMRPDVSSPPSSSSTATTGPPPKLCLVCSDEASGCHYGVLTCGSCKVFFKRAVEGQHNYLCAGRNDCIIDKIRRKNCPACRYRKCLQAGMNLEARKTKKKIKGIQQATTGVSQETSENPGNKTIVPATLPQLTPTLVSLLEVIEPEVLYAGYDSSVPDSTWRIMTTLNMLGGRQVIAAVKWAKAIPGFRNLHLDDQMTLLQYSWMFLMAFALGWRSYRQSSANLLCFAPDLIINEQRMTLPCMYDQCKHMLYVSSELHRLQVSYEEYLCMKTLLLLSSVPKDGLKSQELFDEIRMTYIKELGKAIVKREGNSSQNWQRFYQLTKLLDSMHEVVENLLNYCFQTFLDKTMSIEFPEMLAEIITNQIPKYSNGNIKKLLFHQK
Outline: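 Compounds in DMSO, alongside positive controls, were added to GR-bla HeLa reporter cells and incubated 18 h at 37 C; GRE-driven beta-lactamase was detected by fluorescence after 2 h with FRET substrate at room temperature.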

[18] = biological target: Glucocorticoid receptor (Homo sapiens) (UniProt P04150); experiment: qHTS assay to identify small molecule antagonists of the glucocorticoid receptor (GR) signaling pathway (AID 720692; active = well fitted inhibition curve with a large enough effect in the signal ratio in the repeat runs, not every such curve was filed as active; the % refers to the signal ratio)
Outline: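 In a 1536-well cell format, compounds were added 4 h after seeding GR-bla HeLa cells, together with dexamethasone at 5 nM final; reporter activity was measured by FRET-substrate fluorescence following 18 h at 37 C.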

[19] = qHTS assay to test for compound auto fluorescence at 460 nm (blue) in HepG2 cells (AID 720687)
Outline: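 HepG2 cells in MEM with 10% FBS, attached overnight at 37 C, were exposed to compound or DMSO for 1 hr at 37 C, 5% CO2. Blue fluorescence was read at 405/460 nm, with triamterene as reference fluorophore.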

[20] = qHTS assay for small molecule disruptors of the mitochondrial membrane potential (AID 720635)
Outline: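 HepG2 cells exposed to compound 1 hr at 37C, then Mito-MPS dye 30 min. Ratio read of aggregate (540/590 nm) versus monomer (490/535 nm) fluorescence.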

Measured: Potency

COC1=CC(=O)O[C@@H](/C=C/c2ccc3c(c2)OCO3)C1
not listed: [19] | [20]
inactive: all other assays above

CCCCC(CC)CO[N+](=O)[O-] (configuration not stated)
not listed: [10] | [20]
inactive: all other assays above

O=C(O)C(F)(F)C(F)(F)C(F)(F)C(F)(F)C(F)(F)F
not listed: [19] | [20]
inactive: all other assays above

CCCBr
not listed: [19] | [20]
inactive: all other assays above

OCCSSCCO
not listed: [17] | [20]
inactive: all other assays above

CC(C)(c1ccccc1)c1cc(-n2nc3ccccc3n2)c(O)c(C(C)(C)c2ccccc2)c1
not listed: [10] | [20]
inactive: all other assays above

COc1ccccc1N1CCNCC1
not listed: [11] | [17] | [20]
inactive: all other assays above

COC(=O)Cc1ccccc1
not listed: [17] | [20]
inactive: all other assays above

CCCC(C)(COC(N)=O)COC(=O)NC(C)C (configuration not stated)
not listed: [4] | [8] | [17] | [18]
inactive: all other assays above

O=C(Cl)OCCOCCOC(=O)Cl
not listed: [5] | [11] | [17] | [20]
inactive: all other assays above

C[C@H]1O[C@H](OC2[C@@H](O)[C@@H](O)C(O)[C@H](O)[C@H]2O)[C@@H](N)C[C@@H]1N=C(N)C(=O)O (some centres not stated)
not listed: [11] | [20]
inactive: all other assays above

O=C(O)C(Cl)(Cl)Br
not listed: [19] | [20]
inactive: all other assays above

C=CC(=O)NC(C)(C)CC(C)=O
not listed: [10] | [11] | [18] | [19] | [20]
inactive: all other assays above

CC1(C)CC(=O)CC(C)(C)N1[O]
not listed: [8] | [17] | [18] | [20]
inactive: all other assays above

C=C(Cl)Cl
not listed: [10] | [17] | [19] | [20]
inactive: all other assays above

CCOC(=O)c1cn2nc(OP(=S)(OCC)OCC)cc2nc1C
not listed: [5] | [19] | [20]
inactive: all other assays above

O=C([O-])c1ccccn1.O=C([O-])c1ccccn1.O=C([O-])c1ccccn1.[Cr+3]
not listed: [4] | [17] | [18]
inactive: all other assays above
